Our source for the Potency values is PubChem BioAssay (NCATS).

A number with no mark means an inactive call. No rule for the calls is given here.
Potency is read from the fitted curve at half-maximal effect.

The test deals with HIV-1 nucleocapsid protein NCp7 (binding to TG oligonucleotide). Put plainly: HIV Nucleocapsid (AID 346).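 Also: potency is for inhibitors that block NC binding and lower polarization.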 To be noted: HIV-1 NC / fluorescein-TGTGTGTG probe, fluorescence polarization. The method, boiled down: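 Fluorescence polarization readout: labelled TG4xF oligo (10 nM) with 100 nM nucleocapsid protein, high-salt (250mM NaCl) Hepes pH 7.5 buffer containing zinc and fresh reducing agents. Compounds added by pin tool; incubation 1 hr, room temperature.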
A general note: Polarisation of emitted light reports the rotation of a fluorescent probe.
`COCCn1c(=O)c(-c2ccccc2)nc2cnc(Oc3ccccc3)nc21`: the Potency was over 20 µM.
Then `O=C(c1cnccn1)N1CCC2(CCCN(Cc3ccncc3)C2)CC1`, with over 20 µM; and `COc1ccc(C(=O)N2CCC3(CC2)CN(c2ccc(-c4ccccc4)cc2)C3)cc1`, with over 20 µM.
For the compound `O=c1cnc2cncnc2n1Cc1ccccc1`, the Potency is over 4 µM.
Under `COc1ncc2nc(-c3cccs3)c(=O)n(Cc3ccc(F)cc3)c2n1` stands over 20 µM; under `Cc1ccccc1-c1cncnc1N(C)Cc1ccco1`, over 20 µM; under `N#Cc1cccc(NC(=O)N2CCC3(CC2)CCN(C(=O)c2csnn2)CC3)c1`, over 20 µM.
Under `CC(=O)NCCNc1nc(-c2ccccc2Cl)nc2ccccc12` stands over 20 µM; under `O=C(c1cccc(F)c1)N1CCC2(CC1)CCN(c1ccccc1)CC2`, over 20 µM; under `CN(C)c1ncc2nc(-c3ccccc3)c(=O)n(CCc3ccccc3)c2n1`, over 20 µM.
In the case of `O=C(c1cnccn1)N1CCC2(CCCN(c3ccccn3)C2)CC1`, the Potency is over 20 µM.
Consider `Cn1cccc1C(=O)N1CCC2(CCCN(c3ccc(-c4ccccc4)cc3)C2)CC1`, for which the Potency was over 20 µM.
Then `COc1ccc2[nH]cc(CCNc3ncncc3-c3ccccc3C(F)(F)F)c2c1`, with over 20 µM; and `CC(C)NC(=O)N1CCC2(CC1)CCN(C(=O)c1ccncc1)CC2`, with over 20 µM.
As to `COCCn1c(=O)c(-c2cccs2)nc2cncnc21`, the Potency is over 20 µM.
For the compound `CN(C)C(=O)c1ccc(-c2ccc3ncnc(NCc4ccccc4)c3c2)cc1`, the Potency was over 20 µM.
Under `CC(=O)NCCNc1ncnc2ccc(-c3ccc(C(=O)N(C)C)cc3)cc12` stands over 20 µM.
Then `O=C(c1csnn1)N1CCC2(CC1)CN(C(c1ccccc1)c1ccccc1)C2`, with over 20 µM.
Then `COc1ccc(Oc2ncc3nc(-c4ccccc4)c(=O)n(Cc4cccs4)c3n2)cc1`, with over 20 µM; and `Cn1c(=O)c(-c2ccc(Cl)cc2)nc2cncnc21`, with over 20 µM; and `Cc1cnc(CNc2ncnc3ccc(-c4ccc(C(=O)N(C)C)cc4)cc23)cn1`, with over 20 µM.
Regarding `CC(=O)N1CCC2(CCCN(C(=O)Nc3cccc(C#N)c3)C2)CC1`, the Potency was over 20 µM.
For the compound `COc1ccccc1-c1ccc2ncnc(NC3CCNCC3)c2c1`, the Potency was over 20 µM.
Regarding `COc1ccc(CNc2nc(-c3cccc(NS(C)(=O)=O)c3)nc3ccccc23)c(OC)c1`, the Potency is over 20 µM.
Take `COCC(=O)N1CCC[C@@]2(CCN(Cc3ccc(C#N)cc3)C2)C1`: the Potency is over 20 µM.
Regarding `CS(=O)(=O)N1CCC2(CC1)CN(C(c1ccccc1)c1ccccc1)C2`, the Potency was over 20 µM.
Under `Cc1noc(C)c1C(=O)N1CCC[C@@]2(CCN(C(=O)Nc3cccc(C#N)c3)C2)C1` stands over 20 µM.
Under `N#Cc1cccc(NC(=O)N2CCCC3(CCN(C(=O)c4cc(C(F)(F)F)cc(C(F)(F)F)c4)CC3)C2)c1` stands over 20 µM.
Then `COc1ccc(-c2nc3cnc(N(C)C)nc3n(C)c2=O)cc1`, with over 4 µM.
In the case of `O=C(c1ccncc1)N1CCC2(CC1)CN(c1ncccn1)C2`, the Potency is over 20 µM.
Under `O=c1c(-c2ccc(Cl)cc2)nc2cnc(N3CCNCC3)nc2n1Cc1cccs1` stands over 20 µM; under `Cc1nc2cnc(Oc3ccccc3)nc2n(C2CC2)c1=O`, over 20 µM; under `COc1ccc2[nH]cc(CCNc3cc(-c4ccccc4Cl)ncn3)c2c1`, over 20 µM.
Regarding `CN(C)c1nc(-c2ccc3c(c2)OCO3)nc2ccccc12`, the Potency is over 20 µM.
Then `Cc1cnc(CNc2nc(-c3ccoc3)nc3ccccc23)cn1`, with over 20 µM.
On to `COc1ccc(CNc2cc(-c3ccccc3C)ncn2)c(OC)c1`, for which the Potency was over 20 µM.
With `Cn1cccc1C(=O)N1CCC2(CCN(Cc3ccccc3)CC2)CC1`, the Potency was over 20 µM.
Then `Cc1cnc(CNc2ncncc2-c2ccc3c(c2)OCO3)cn1`, with over 20 µM.
Under `O=C(c1ccncc1)N1CCC[C@@]2(CCN(C(c3ccccc3)c3ccccc3)C2)C1` stands over 20 µM.
Under `O=C(c1cnccn1)N1CCC2(CCCN(C(c3ccccc3)c3ccccc3)C2)CC1` stands over 20 µM.
